Reference: the supplement of paper PMC8975748
Structures can show the parent of a compound that is named as a salt.

These molecules were tested on Saccharomyces cerevisiae BY4741 SeMeCo community (assay: z-score of prototroph abundance vs DMSO median; higher = larger share of this subpopulation than in DMSO controls). Conditions: 10 µM; 24 h; SM minimal medium; subpopulation (auxotrophy): Prototroph.
Description: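 Fluorescent four-plasmid SeMeCo (self-establishing metabolically cooperating S. cerevisiae BY4741 community; plasmids pH-mRuby2, pL-mWasabi, pU-eCFP, pM-TagRFP657) was grown 24 h in minimal SM medium with each Selleck FDA-approved drug at 10 µM in 384-well plates. Cells were fixed and imaged by high-content confocal microscopy. For each auxotrophic subpopulation (and the prototroph), a z-score gives the deviation from the DMSO vehicle-control population median.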
With `COc1c(N2C[C@@H]3CCCN[C@@H]3C2)c(F)cc2c(=O)c(C(=O)O)cn(C3CC3)c12` [Moxifloxacin HCl] the “z-score of prototroph abundance” value was -0.74.
`CN1C[C@@H]2C[C@H]1CN2c1cc2c(cc1F)c(=O)c(C(=O)O)cn2C1CC1` [Danofloxacin Mesylate] was tested, and the “z-score of prototroph abundance” value was 0.27.
In the case of `CC1(C)CC[C@]2(C(=O)O)CC[C@]3(C)C(=CC[C@@H]4[C@@]5(C)CC[C@H](O)C(C)(C)[C@@H]5CC[C@]43C)[C@@H]2C1` [Oleanolic Acid], the “z-score of prototroph abundance” value is reported as -0.29.
`C[C@@H](O)[C@H]1C(=O)N2C(C(=O)O)=C(S[C@@H]3CN[C@H](C(=O)Nc4cccc(C(=O)O)c4)C3)[C@H](C)[C@H]12` [Ertapenem sodium] was tested, and the “z-score of prototroph abundance” value was 0.33.
`CO/N=C(\C(=O)N[C@@H]1C(=O)N2C(C(=O)O)=C(CSc3nnnn3C)CS[C@H]12)c1csc(N)n1` [Cefmenoxime hydrochloride] was tested, and the “z-score of prototroph abundance” value was -0.33.
`C[C@H]1COc2c(C3(N)CC3)c(F)cc3c(=O)c(C(=O)O)cn1c23` [Pazufloxacin mesylate] was tested, and the “z-score of prototroph abundance” value was -0.35.
In the case of `COc1ccnc(C[S+]([O-])c2nc3cc(-n4cccc4)ccc3[nH]2)c1C` (stereo not given) [Ilaprazole sodium], the “z-score of prototroph abundance” value is reported as -0.81.
`CC[C@H](c1ccc(O)cc1)[C@@H](CC)c1ccc(O)cc1` [Hexestrol] was tested, and the “z-score of prototroph abundance” value was 1.27.
With `O=C1OCCN1/N=C/c1ccc([N+](=O)[O-])o1` [Furazolidone] the “z-score of prototroph abundance” value was 3.52.
In the case of `CC(=O)OC(C)C[N+](C)(C)C` (stereo not given) [Methacholine chloride], the “z-score of prototroph abundance” value is reported as -0.97.
With `CCCOc1ccc2[nH]c(NC(=O)OC)nc2c1` [Oxibendazole] the “z-score of prototroph abundance” value was -1.22.
`C[C@](N)(Cc1ccc(O)c(O)c1)C(=O)O` [Methyldopa] was tested, and the “z-score of prototroph abundance” value was 0.97.
`O=C1C(N(CO)C(=O)NCO)N(CO)C(=O)N1CO` (stereo not given) [Diazolidinyl urea] was tested, and the “z-score of prototroph abundance” value was 1.06.
`C#C[C@]1(O)CC[C@H]2[C@@H]3CCC4=CCCC[C@@H]4[C@H]3C(=C)C[C@@]21CC` [Desogestrel] was tested, and the “z-score of prototroph abundance” value was 0.47.
In the case of `CC(C(O)c1ccc(O)cc1)N1CCC(Cc2ccccc2)CC1` (stereo not given) [Ifenprodil Tartrate], the “z-score of prototroph abundance” value is reported as 0.98.
`CC[C@H]1OC(=O)[C@H](C)[C@@H](O[C@H]2C[C@@](C)(OC)[C@@H](O)[C@H](C)O2)[C@H](C)[C@@H](O[C@@H]2O[C@H](C)C[C@H](N(C)C)[C@H]2O)[C@](C)(O)C[C@@H](C)CN[C@H](C)[C@@H](O)[C@]1(C)O` [Azathramycin] was tested, and the “z-score of prototroph abundance” value was 0.12.
`CN1[C@@H]2CC[C@H]1C[C@@H](OC(=O)c1c[nH]c3ccccc13)C2` [Tropisetron HCl] was tested, and the “z-score of prototroph abundance” value was -1.
In the case of `O=C1NCC2(CCN(CCc3ccccc3)CC2)O1` [Fenspiride HCl], the “z-score of prototroph abundance” value is reported as -0.38.
In the case of `O=c1[nH]cc(F)c(=O)[nH]1` [Fluorouracil (5-Fluoracil, 5-FU)], the “z-score of prototroph abundance” value is reported as -10.5.
For `CC1(C)S[C@@H]2[C@H](NC(=O)Cc3ccccc3)C(=O)N2[C@H]1C(=O)O` [Benzylpenicillin potassium], the “z-score of prototroph abundance” value was -0.27.
With `Cc1c(S(=O)(=O)O)oc2c1C(=O)C(=O)c1c-2ccc2c1CCCC2(C)C` [Tanshinone IIA sulfonate (sodium)] the “z-score of prototroph abundance” value was -0.48.
For `CCCCN1CCCCC1C(=O)Nc1c(C)cccc1C` (stereo not given) [Bupivacaine HCl], the “z-score of prototroph abundance” value was 0.23.
`O=C(O)CCc1nc(-c2ccccc2)c(-c2ccccc2)o1` [Oxaprozin] was tested, and the “z-score of prototroph abundance” value was 2.48.
In the case of `CC1=C(CC(=O)O)c2cc(F)ccc2/C1=C\c1ccc([S+](C)[O-])cc1` (stereo not given) [Sulindac], the “z-score of prototroph abundance” value is reported as 0.27.
In the case of `C[C@H](NCc1ccc(OCc2cccc(F)c2)cc1)C(N)=O` [Safinamide], the “z-score of prototroph abundance” value is reported as -0.89.
For `Clc1ccc(CCC(Cn2ccnc2)Sc2c(Cl)cccc2Cl)cc1` (stereo not given) [Butoconazole nitrate], the “z-score of prototroph abundance” value was -7.6.
In the case of `COC(=O)C1=C(C)NC(C)=C(C(=O)OC(C)(C)CN(C)CCC(c2ccccc2)c2ccccc2)C1c1cccc([N+](=O)[O-])c1` (stereo not given) [Lercanidipine], the “z-score of prototroph abundance” value is reported as -0.62.
For `O=C(Nc1cc(Cl)cc(Cl)c1O)c1c(O)c(Cl)cc(Cl)c1Cl` [Oxyclozanide], the “z-score of prototroph abundance” value was 2.11.
`Cc1[nH]cnc1CN1CCc2c(c3ccccc3n2C)C1=O` [Alosetron Hydrochloride] was tested, and the “z-score of prototroph abundance” value was -0.91.
`CC1(C)S[C@@H]2[C@H](NC(=O)[C@H](C(=O)O)c3ccsc3)C(=O)N2[C@H]1C(=O)O` [Ticarcillin sodium] was tested, and the “z-score of prototroph abundance” value was -0.89.
With `O=C(O)c1cc(-c2ccc(F)cc2F)ccc1O` [Diflunisal] the “z-score of prototroph abundance” value was 3.54.
With `CCCCCCCCCCCCCCCCCCOP(=O)([O-])OC1CC[N+](C)(C)CC1` [Perifosine (KRX-0401)] the “z-score of prototroph abundance” value was -18.5.
`CCCSc1ccc2[nH]c(NC(=O)OC)nc2c1` [Albendazole] was tested, and the “z-score of prototroph abundance” value was -0.36.
In the case of `Nc1ccc(/N=N/c2ccccc2)c(N)n1` [Phenazopyridine HCl], the “z-score of prototroph abundance” value is reported as 2.41.
`c1cnc2cc3c(cc2n1)[C@@H]1CNC[C@H]3C1` [Varenicline Tartrate] was tested, and the “z-score of prototroph abundance” value was 0.71.
`COC(=O)Nc1nc2cc([S+]([O-])c3ccccc3)ccc2[nH]1` (stereo not given) [Oxfendazole] was tested, and the “z-score of prototroph abundance” value was 0.13.
For `CC1(C)S[C@@H]2[C@H](NC(=O)COc3ccccc3)C(=O)N2[C@H]1C(=O)O` [Penicillin V potassium salt], the “z-score of prototroph abundance” value was 0.29.
`C[C@@H](NCCCc1cccc(C(F)(F)F)c1)c1cccc2ccccc12` [Cinacalcet HCl] was tested, and the “z-score of prototroph abundance” value was -0.37.
In the case of `O=C(O)C1=C(CSc2nnnn2CS(=O)(=O)O)CS[C@@H]2[C@H](NC(=O)[C@H](O)c3ccccc3)C(=O)N12` [Cefonicid sodium], the “z-score of prototroph abundance” value is reported as 0.12.
In the case of `CCCNC(C)C(=O)Nc1ccccc1C` (stereo not given) [Prilocaine], the “z-score of prototroph abundance” value is reported as -0.27.
